These results are taken from PubChem BioAssay (NCATS).

Structures are written as SMILES. Results filed as inconclusive are left out. Active and inactive are the calls of the source. Calls come from the whole dose curve; as a rule, active = well fitted curve in the direction sought with a large enough effect; inconclusive = small, poorly fitted or top-dose-only effect, or another doubt; inactive = no such curve, though single readings can be large; an effect the other way counts as inactive or inconclusive.

Assay [1] is described as follows: P-glycoprotein substrates identified in KB-8-5-11 adenocarcinoma cell line, qHTS therapeutic library screen (AID 1346987). Note: nearly all actives have a fitted effect of over 65% in size. A digest of the protocol:
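KB-8-5-11: colchicine-selected sub-line of KB-3-1 over-expressing P-gp; assay medium lacked colchicine. 72 h drug exposure at 37 degree C, CellTiter-Glo.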
Background: In qHTS, concentration-response curves come from the screen itself.

Assay [2] has as its system Zika virus NS2B-NS3 protease (unlinked complex). Put plainly: Primary screen GU Rhodamine qHTS for Zika virus inhibitors: Unlinked NS2B-NS3 protease assay (AID 1347159). Note: nearly all actives have a fitted effect of over 60% in size. Note: potency is the fitted concentration of half-maximal effect. A digest of the protocol: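 A qHTS format was used, with compound concentrations ranging up to 114 microM. Each compound was preincubated with 25 nM NS2B-NS3 protease, and the substrate was then added at 1.5 microM. Curves were fitted with a 4-parameter Hill model.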

The test system of assay [3] is Zika virus NS2B-NS3 protease (linked construct). Put plainly: Confirmatory screen NINDS AMC qHTS for Zika virus inhibitors (AID 1347152). Note: potency is the fitted concentration of half-maximal effect; nearly all actives have a fitted effect of over 70% in size. A digest of the protocol: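 In this dose-response qHTS, AMC release from 10 microM Bz-Nle-KRR-AMC by 1 nM linked protease is measured over 15 minutes (about 20% conversion) at pH 8.0. Percent inhibition is fitted to a 4-parameter Hill curve.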

Assay [4] deals with Zika virus NS2B-NS3 protease (unlinked complex). Put plainly: Confirmatory screen GU AMC qHTS for Zika virus inhibitors (AID 1347153).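 Note: enzyme at 25 nM with substrate at 10 µM below its Km of 18.3 µM; potency is the fitted concentration of half-maximal effect; nearly all actives have a fitted effect of over 70% in size.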 Summed up: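 Fluorescence change (ex 340/em 450 nm) over 15 min, ~20% substrate conversion, normalized to no-inhibitor and no-enzyme controls, then Hill-fitted. Unlinked protease at 25 nM; AMC peptide 10 µM.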
Assay [5] in a line: Confirmatory screen GU Rhodamine qHTS for Zika virus inhibitors qHTS (AID 1347157). Note: potency is the fitted concentration of half-maximal effect; nearly all actives have a fitted effect of over 70% in size. Summed up: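 Percent inhibition came from the 15-min rise in Rhodamine110 fluorescence (1.5 microM substrate, ~15% conversion), normalized to no-inhibitor and no-enzyme wells and Hill-fitted. Unlinked protease, 25 nM, pH 8.0 Tris buffer; compounds up to 114 microM, 15-min preincubation.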
Assay [6] can be described thus: Confirmatory screen NINDS Rhodamine qHTS for Zika virus inhibitors (AID 1347161). Note: potency is the fitted concentration of half-maximal effect; nearly all actives have a fitted effect of over 60% in size. A digest of the protocol:
(§1)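 Kinetic fluorescence (Ex 480 nm, Em 540 nm) over 15 min with 1.5 microM Rhodamine110 peptide and 25 nM linked protease.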

In assay [7] the test system is Zika virus NS2B-NS3 protease (linked). Put plainly: 384 well plate NINDS AMC confirmatory qHTS for Zika virus inhibitors (AID 1347163). Note: nearly all actives have a fitted effect of over 50% in size. Note: potency is the fitted concentration of half-maximal effect. Summed up: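 Linked protease 5/30/60 nM final; cpds up to 1 mM final, ~15 min preinc. Substrate Ac-VKTGKR-AMC 30 microM final. RT, dark, 25 min; FI ex 355/em 460; normalized to no-enzyme/no-inhibitor ctrls.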
For assay [8], the system named is Zika virus NS2B-NS3 protease (linked construct). Put plainly: 384 well plate NINDS Rhodamine confirmatory qHTS for Zika virus inhibitors (AID 1347164). Note: nearly all actives have a fitted effect of over 65% in size. Note: potency is the fitted concentration of half-maximal effect. A digest of the protocol: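 Compounds are incubated about 15 minutes with linked protease (5, 30 or 60 nM final). Rhodamine 110-tagged Ac-LKRR substrate (10 microM final) is added and fluorescence measured after 25 minutes.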

A short description of assay [9]: Vero cells viability qHTS for Zika virus inhibitors (AID 1347167). A digest of the protocol:
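Compounds were tested in concentration series on cells grown in DMEM containing 4% FBS. After 24 to 48 hours, cellular ATP was measured by luminescence with CellTiter Glo.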

Assay [10] in a line: ZIKV-mCherry secondary qHTS for Zika virus inhibitors (AID 1347158). Note: top concentration of the series differs between compounds. A digest of the protocol:
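Vero cells, 5,000/well, plated overnight at 37 °C, then compound added and infected with recombinant ZIKV-mCherry at MOI 1 for 48-72 h. PFA-fixed, Hoechst nuclear stain, high-content imaging; cells with mCherry intensity above 450 RFU scored infected, reported as percent infection.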

Assay [11] concerns Zika virus NS2B-NS3 protease (linked construct). Put plainly: Primary screen NINDS Rhodamine qHTS for Zika virus inhibitors (AID 1347160). Note: nearly all actives have a fitted effect of over 55% in size. Note: potency is the fitted concentration of half-maximal effect. Summed up: as §1

For the compound `O=C(OC(C(F)(F)F)C(F)(F)F)N1CCN(Cc2cccc(Oc3ccccc3)c2)CC1`, the Potency entry in assay [1] and in assay [2] was “inactive” each time.

`C=C1CCC2C(C)(C)CC(=O)CC2(C)C1CCC(C)CCO` (centres undefined): the Potency result in [1] was “inactive”. Besides, in [2], the Potency was 20 µM (active).

As for `Cc1ccc2[nH]c(=O)c(C3=NN(C(=O)CCC(=O)O)C(c4ccc(Br)cc4)C3)c(-c3ccccc3)c2c1` (centres undefined), the Potency result in assay [1], in [7] and in [8] was “inactive” each time. Moreover, the Potency in assay [3] is 44.1 µM (active); in assay [4], 49.4 µM (active); in assay [5], 3.93 µM (active); in assay [2], 6.31 µM (active); in [6], 3.93 µM (active). Further, the compound was classed as inactive in [9].

For the compound `O=C(O)CC/C=C\C[C@H]1CO[C@@H](c2ccccc2Cl)O[C@H]1c1ccccc1O`, the Potency entry in assay [1] and in assay [2] was “inactive” each time. Moreover, the Potency is 31.2 µM (active) in assay [5] and 44.1 µM (active) in assay [6].

For `Cc1cc(C)c2nc(-c3ccccn3)cc(C(=O)Nc3ccc(S(=O)(=O)Nc4onc(C)c4C)cc3)c2c1`, the Potency entry in assay [1] and in assay [10] was “inactive” in each case. For the same compound, the Potency in assay [3] was 22.1 µM (active); in assay [5], 2.78 µM (active); in assay [2], 2 µM (active); in [11] it was 2.24 µM (active); in assay [6], 3.12 µM (active); in assay [7], 5.01 µM (active). Also, the Potency in assay [8] is 3.98 µM (active). The outcome in assay [9] was inactive.

`COc1ccc(CC(NC(C)=O)C(=O)O)cc1` (centres undefined): the Potency entry in assay [1] is “inactive”. For the same compound, in [2], the Potency was 31.6 µM (active).

In the case of `COc1ccc(C2C(C(=O)O)C(C(=O)O)C2c2ccc(OC)cc2O[C@@H]2O[C@H](CO)[C@@H](O)[C@H](O)[C@H]2O)c(O[C@@H]2O[C@H](CO)[C@@H](O)[C@H](O)[C@H]2O)c1` (some centres undefined), the Potency entry in assay [1] and in assay [11] was “inactive” each time. Further, the Potency is 9.26 µM (active) in assay [5], 7.94 µM (active) in assay [2] and 11.7 µM (active) in [6].

For the compound `CC(O)C1CCC2C3CCC4CC(OC5OC(C(=O)O)C(O)C(O)C5O)CCC4(C)C3CCC12C` (centres undefined), the Potency result in assay [1], in assay [2] and in [11] was “inactive” in each case.

In the case of `Oc1ccccc1-c1cc(-c2ccccc2F)[nH]n1`, the Potency entry in assay [1], in [2] and in assay [11] was “inactive” throughout.

Turning to `COc1cc(/C=C/C(=O)O[C@@H]2C[C@@](O)(C(=O)O)C[C@@H](O)[C@@H]2O)ccc1O`, the Potency entry in assay [1], in assay [2] and in assay [11] was “inactive” each time.

Consider `C=CC(C)(CCC=C(C)C)O[C@@H]1O[C@H](CO)[C@@H](O)[C@H](O)[C@H]1O` (some centres undefined), for which the Potency result in assay [1], in assay [2] and in assay [11] was “inactive” in each case.

As to `C=C1CCC2C(C)(C)CC(O)CC2(C)C1CCC(C)CC(=O)O` (centres undefined), the Potency entry in [1] is “inactive”. In addition, the Potency in assay [2] is 11.2 µM (active).

`C=C[C@H]1[C@H](O[C@@H]2O[C@H](CO)[C@@H](O)[C@H](OC(=O)/C=C/c3ccc(O)c(OC)c3)[C@H]2O)OC=C2C(=O)OCC[C@]21O`: the Potency entry in [1], in [2] and in [11] was “inactive” each time.

For the compound `Fc1ccccc1-c1nc2ccn(Cc3ccc(-c4ccc(C(F)(F)F)cc4C(F)(F)F)nn3)cc-2n1`, the Potency entry in [1], in assay [2] and in assay [11] was “inactive” each time.

Consider `C[C@@H]1CCC2C(C)(C)[C@H](O)[C@H](O)C[C@]2(C)[C@@]12Cc1c(O)cc3c(c1O2)CN(CCCC(=O)O)C3=O` (some centres undefined), for which the Potency entry in [1], in assay [2] and in assay [11] was “inactive” in each case.

Take `CC(C)=CCC[C@](C)(O[C@@H]1O[C@H](CO[C@@H]2OC[C@H](O)[C@H](O)[C@H]2O)[C@@H](O)[C@H](O)[C@H]1O)[C@H]1CC[C@]2(C)[C@@H]1[C@H](O)C[C@@H]1[C@@]3(C)CC[C@H](O[C@@H]4O[C@H](CO)[C@@H](O)[C@H](O)[C@H]4O[C@@H]4O[C@H](CO)[C@@H](O)[C@H](O)[C@H]4O)C(C)(C)[C@@H]3CC[C@]12C`: the Potency entry in assay [1], in [2] and in [11] was “inactive” throughout.

As for `COC(=O)Cn1nc(-c2cccc(OC)c2)c2ccccc21`, the Potency result in [1], in [2] and in [11] was “inactive” in each case.

Regarding `CC(C)/C=C1/NC(=O)C(C(C)C)n2c1nc1c(O)cccc1c2=O` (centres undefined), the Potency result in [1], in assay [2] and in assay [11] was “inactive” each time.

Regarding `CCOC(=O)c1ccc(NC2CCCCC2)c(N)c1`, the Potency entry in assay [1], in [2] and in assay [11] was “inactive” throughout.
